The values that follow come from PubChem BioAssay AID1563 (The Scripps Research Institute Molecular Screening Center, 2009).

The experiment concerns the target Sphingosine 1-phosphate receptor 1 (Homo sapiens) (UniProt P21453). In words: activation of human S1P1 receptor – cell-based, counter-screen for S1P4 agonist project (AID 1563).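 Further: 0% = vehicle wells and 100% = reference agonist.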 The conditions noted are these: S1P1 agonist cell-based assay, at 4.98 µM, stronger effect = higher value. In general terms: A counterscreen serves to expose hits that act by an unwanted route or on another target.

The list shows a part of the results. A number with no mark means an inactive call. No stated cut-off is given here; in the data, active means activation above about 21%; inactive means the rest.

Chain of Sphingosine 1-phosphate receptor 1 (Homo sapiens) (P21453 whole entry, looked up): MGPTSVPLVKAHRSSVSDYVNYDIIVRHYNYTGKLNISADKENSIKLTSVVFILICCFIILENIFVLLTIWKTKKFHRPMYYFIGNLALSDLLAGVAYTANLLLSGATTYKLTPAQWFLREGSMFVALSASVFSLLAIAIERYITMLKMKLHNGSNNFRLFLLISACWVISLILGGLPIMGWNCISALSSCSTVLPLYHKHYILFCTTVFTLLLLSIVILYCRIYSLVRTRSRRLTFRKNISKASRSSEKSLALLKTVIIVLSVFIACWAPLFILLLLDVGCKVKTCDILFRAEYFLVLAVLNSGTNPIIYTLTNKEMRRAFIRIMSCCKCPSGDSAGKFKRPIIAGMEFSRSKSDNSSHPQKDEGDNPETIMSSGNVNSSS

Consider `CC(C)N(CC#CCC1(O)c2ccccc2-c2ccccc21)C(C)C`, for which the activation was 1.18%.
